Data on seven molecules can be found in PubChem BioAssay AID2284351 (EPA ToxCast).

Each structure is given as a SMILES string. Activity calls are given as the source filed them. How the source made its calls: active means hit-call score of the fitted dose curve at least 0.9, where 1 is the maximum; inactive means score below 0.9.

Sequence of Peroxisome proliferator-activated receptor gamma (Homo sapiens) (P37231 whole entry, looked up): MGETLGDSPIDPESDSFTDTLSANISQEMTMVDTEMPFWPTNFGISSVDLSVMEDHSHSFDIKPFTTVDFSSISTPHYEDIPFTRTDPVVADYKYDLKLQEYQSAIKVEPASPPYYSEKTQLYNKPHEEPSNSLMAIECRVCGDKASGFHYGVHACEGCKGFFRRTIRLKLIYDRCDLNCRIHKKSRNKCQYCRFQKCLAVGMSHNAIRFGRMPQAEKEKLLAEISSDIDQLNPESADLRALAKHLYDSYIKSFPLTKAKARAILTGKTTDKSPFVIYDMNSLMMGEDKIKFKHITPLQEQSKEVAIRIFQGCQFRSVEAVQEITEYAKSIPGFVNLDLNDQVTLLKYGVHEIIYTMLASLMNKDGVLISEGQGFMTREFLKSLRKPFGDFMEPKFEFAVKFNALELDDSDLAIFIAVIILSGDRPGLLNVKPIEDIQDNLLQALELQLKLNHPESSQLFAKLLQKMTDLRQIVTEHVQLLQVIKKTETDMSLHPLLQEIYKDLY

The target of the assay is Peroxisome proliferator-activated receptor gamma (Homo sapiens) (UniProt P37231). The experiment in a line: ATG_hPPARg_EcoTox2: Attagene TRANS-FACTORIAL EcoTox-2 HepG2 Assay for human Peroxisome Proliferator-activated Receptor gamma (PPARg). The procedure:
ATG_EcoTox2 is a cell-based, multiplexed assay created by modifying the existing Attagene TRANS-FACTORIAL system to include a panel of nuclear receptors from some or all the following species: human (Homo sapiens), african clawed frog (Xenopus laevis), rainbow trout (Oncorhynchus mykiss), japanese medaka (Oryzias latipes), and zebrafish (Danio rerio). The ECOTOX2-FACTORIAL format uses HepG2, a human liver cell line, with measurements taken at 24 hours after chemical dosing in a 24-well plate. ATG_hPPARg_EcoTox2 is one of 29 assay components calculated in the ATG_EcoTox2 assay. It is designed to make measurements of mRNA induction, a form of inducible reporter, as detected with fluorescence intensity signals by Reverse transcription polymerase chain reaction (RT-PCR) and Capillary electrophoresis technology.The assay endpoint ATG_hPPARg_EcoTox2 was analyzed in the positive analysis fitting direction relative to DMSO as the negative control and baseline of activity. Using a type of inducible reporter, measures of mRNA for gain-of-signal activity can be used to understand the reporter gene at the transcription factor-level as they relate to the gene PPARg. Furthermore, this assay endpoint can be referred to as a primary readout, because this assay has produced multiple assay endpoints where this one serves a reporter gene function. To generalize the intended target to other relatable targets, this assay endpoint is annotated to the nuclear receptor intended target family, where the subfamily is non-steroidal.
Human liver HepG2 cells are transiently transfected with multiple reporter transcription units (MRTUs) in 6-well plates using FuGene 6 reagent (Roche; 3 ml FuGene/1 mg DNA). The MRTU constructs are regulated by a cis-regulating element (promoter). Each RTU expresses a GAL4-UAS that regulates the transcription of a nearby target reporter gene sequence. A major difference between the CIS and TRANS system is that in CIS activities of endogenous TFs are measured, whereas the TRANS assay evaluates changes in activities of exogenous, chimeric NR-Gal4 proteins. […] At the end of 24 hour incubation, total RNA was isolated using TriZol reagent (Invitrogen). The isolated RNA is then reverse-transcribed using oligo(dT) primer and Mo-MLV reverse transcriptase (Invitrogen) with DNAse I (Ambion) treatment for 30 min. The one-tenth of the produced cDNA was amplified by PCR using Taq DNA polymerase (Invitrogen) and two reporter sequence-specific primers. The PCR products were fluorescently labeled by primer extension with 6-arboxyfluorescein (6-FAM) 5'-labeled reporter sequence-specific primer (2 min at 95 C, 20 s at 68 C and 10 min at 72 C) and these products were digested with 5U of HpaI (New England Biolabs) for 2h at 37 C. The fragments were purified using Qiaquick PCR columns (Qiagen), analyzed on an ABI 3130xL genetic analyzer (Applied Biosystems) with peak positions identified by using a set of X-rhodamine (ROX)-labeled MapMarker1000 molecular weight standards (BioVentures). The raw capillary electrophoresis data was processed using Attagraph software (Attagene).
As to `CC(C)(Oc1ccc(CCNC(=O)c2ccc(Cl)cc2)cc1)C(=O)O`, the AC50 (in general, the concentration giving half of the maximal activity seen) is 14 µM (active).

For `C=C(c1ccc(C(=O)O)cc1)c1cc2c(cc1C)C(C)(C)CCC2(C)C`, the AC50 is 1.1 µM (active).

With `CC(C)(Oc1ccc(C2CC2(Cl)Cl)cc1)C(=O)O` (configuration not stated), the AC50 is 37.3 µM (active).

Regarding `Cc1nc(-c2ccc(C(F)(F)F)cc2)sc1C(=O)NCc1ccc(OC(C)(C)C(=O)O)cc1`, the AC50 is 1.29 µM (active).

As for `CC(C)(Oc1ccc(Cl)cc1)C(=O)O`, the AC50 was 80.6 µM (active).

In the case of `C[C@]12C=CC(=O)C=C1CC[C@@H]1[C@@H]2C(=O)C[C@@]2(C)[C@H]1CC[C@]2(O)C(=O)CO`, the molecule was called inactive.

On to `C[C@@H]1C[C@H]2[C@@H]3CCC4=CC(=O)C=C[C@]4(C)[C@@]3(F)[C@@H](O)C[C@]2(C)[C@@]1(O)C(=O)COP(=O)(O)O`, for which the molecule was called inactive.
